Screening results (PubChem BioAssay)
The full list was thinned out, with hits kept by preference.
TTR transcr act – increases transthyretin transcription. 92,000 compounds, 1.3% hits. SH-SY5Y TTR promoter Gaussia luciferase, luminescence; 100% = recombinant luciferase protein wells. activation, % at 16.7 µM;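 active means activation above the mean of all tested compounds plus 3 SD, cut at about 9.5% in these data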;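 further: cells exposed to compounds for one day before reading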
HuH7 TTR inh – decreases TTR transcription in HuH7 cells in activator counter-screen; shares compounds with TTR transcr act; HuH7 TTR promoter-Gaussia luciferase reporter, luminescence; inhibition, % at 16.7 µM; 1,100 compounds, 4% hits; AID 1117279;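 active means average inhibition above the solvent-only control wells' mean plus 3 SD, cut at about 15% in these data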;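 further: inhibitors lower well luminescence so higher value means more inhibition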
TTR act confirm – human TTR transcription activation, confirmation. activation, % at 16.7 µM. 1,100 tested, under 10 active. AID 1117280. SHSY5Y TTR promoter Gaussia luciferase, luminescence; 100% = purified Lucia enzyme wells, no cells. shares compounds with TTR transcr act;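 active means mean activation above a set limit taken from the earlier primary screen, cut at about 11% in these data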
Numbers stand for hits.

Results for CN(C)CCNc1ccc(CO)c2oc3ccc(O)cc3c(=O)c12 ?
TTR transcr act: 16; HuH7 TTR inh: inactive; TTR act confirm: 13

What do the screens show for `C=CC(=O)NC1CCCCN(CC)C1=O` (centres undefined)?
TTR transcr act: inactive

How did CCCCNC(=O)Cn1cnc2c(cnn2-c2ccc(C)c(C)c2)c1=O do in these assays?
TTR transcr act: inactive

How did O=C(NC1CCCC1)c1cc(=O)[nH]c2ccccc12 do in these assays?
TTR transcr act: inactive

Results for Cc1cc(=O)[nH]c(N/N=C/c2ccc(OC(=O)c3ccco3)cc2)n1 ?
TTR transcr act: inactive

What do the screens show for `CN(Cc1ccccc1)C(=O)OCc1cn(Cc2ccccc2Cl)nn1`?
TTR transcr act: inactive

How did CC(=O)OCC(=O)Nc1c(C)cc(C)cc1C do in these assays?
TTR transcr act: 9.9; HuH7 TTR inh: inactive; TTR act confirm: inactive

How did C[C@H]1[C@@H](OC(=O)Nc2ccc(Br)cc2)CC[C@@]23CCCN2C(=O)CCC[C@@H]13 do in these assays?
TTR transcr act: inactive

How did O=[N+]([O-])c1cccc(-c2noc3c2-c2nc(Cc4cccc5ccccc45)sc2CC3)c1 do in these assays?
TTR transcr act: 34; HuH7 TTR inh: inactive; TTR act confirm: inactive

Results for O=C(COC(=O)c1ccc2ccccc2c1O)Nc1ccccc1 ?
TTR transcr act: inactive

How did CC(=O)c1csc(Nc2ccccc2Cl)n1 do in these assays?
TTR transcr act: 12; HuH7 TTR inh: inactive; TTR act confirm: inactive

How did COc1ccc(S[C@@H](CCN2CC[C@H](O)CCC2=O)c2ccccc2)cc1 do in these assays?
TTR transcr act: inactive

What do the screens show for `COc1ccc(NC(=O)c2oc3ccccc3c2CSC)cc1S(=O)(=O)N1CCOCC1`?
TTR transcr act: inactive

Results for O=C(O)c1ccccc1Nc1ccc([N+](=O)[O-])cc1C(=O)O ?
TTR transcr act: inactive

What do the screens show for `CCCc1nc2c(s1)CCc1onc(-c3ccc(OC)cc3)c1-2`?
TTR transcr act: inactive

What do the screens show for `O=c1cc(CN2CCN(c3ccccc3F)CC2)c2ccccc2o1`?
TTR transcr act: inactive

Results for O=c1nc(N2CCCC2)nc(N2CCCC2)[nH]1 ?
TTR transcr act: inactive

Results for COc1ccc(N(C(=O)CNC(=O)c2ccco2)C(C(=O)NC2CCCC2)c2ccncc2)cc1 (centres undefined) ?
TTR transcr act: inactive

What do the screens show for `O=C(NCCc1ccccc1)OCc1cn(Cc2ccccc2F)nn1`?
TTR transcr act: 20.1; HuH7 TTR inh: inactive; TTR act confirm: inactive

Results for CCCCn1c(N)c(N(CCC(C)C)C(=O)COC(=O)c2cccnc2SC)c(=O)[nH]c1=O ?
TTR transcr act: inactive

Results for C/C(=N\Nc1cc(C)nc(-c2ccccc2)n1)c1cccc([N+](=O)[O-])c1 ?
TTR transcr act: inactive

How did Cc1nc2sc(C(c3ccc(Cl)cc3)N3CCOCC3)c(O)n2n1 (centres undefined) do in these assays?
TTR transcr act: inactive

Results for COC(=O)CCC(C)C1CCC2C3C(OC(C)=O)CC4CC(O)CCC4(C)C3CC(O)C12C (centres undefined) ?
TTR transcr act: inactive

How did CCCCCN(C(=O)COC(=O)c1ccc(C)cc1)c1c(N)n(CCCC)c(=O)[nH]c1=O do in these assays?
TTR transcr act: inactive

How did CCOc1ccc(NS(=O)(=O)c2ccc(C(=O)NCC(c3ccco3)N3CCCCC3)cc2)cc1 (centres undefined) do in these assays?
TTR transcr act: inactive

Results for COC(=O)[C@@]12C[C@@H](CC(=O)NCc3ccc(C)o3)C(=O)N(Cc3ccco3)C1=CCC(C)(C)C2 ?
TTR transcr act: inactive

What do the screens show for `COc1ccccc1CNC(=O)N1CCN(S(=O)(=O)c2ccccc2)CC1`?
TTR transcr act: inactive

Results for COC(=O)C1=C(N)Oc2cc(C)n(Cc3cccnc3)c(=O)c2C1c1ccc(OC)c(OC)c1 (centres undefined) ?
TTR transcr act: 18.0; HuH7 TTR inh: inactive; TTR act confirm: inactive

How did Cc1nc(Cc2ccccc2)sc1CC#N do in these assays?
TTR transcr act: inactive

Results for CCOc1ccccc1NC1=C(OC)C(=O)C(Nc2ccccc2OCC)=C(OC)C1=O ?
TTR transcr act: inactive

Results for CC1CC(=O)N(CC(=O)Nc2ccc(F)cc2F)c2ccccc2S1(=O)=O (centres undefined) ?
TTR transcr act: inactive

How did CC(NC(C)c1ccccc1Cl)C(=O)Nc1cccc(S(=O)(=O)N2CCCCC2)c1 (centres undefined) do in these assays?
TTR transcr act: inactive

How did CC(C)(C)c1ccc(C(=O)N2[C@H](COCc3ccccc3)C=CS2(=O)=O)cc1 do in these assays?
TTR transcr act: inactive

What do the screens show for `CC(C)CCN(C(=O)c1ccncc1)c1c(N)n(Cc2ccccc2)c(=O)[nH]c1=O`?
TTR transcr act: inactive

Results for C#CCOCCOCCOCCNc1nc(N2CCOCC2)nc(N2CCN(C(=O)[C@H](CC(N)=O)n3cc([C@@H](N)C(C)C)nn3)CC2)n1 ?
TTR transcr act: inactive

Results for Cc1ccc(N2C(=O)[C@@H]3C(C(=O)CN4C(=O)c5ccccc5C4=O)=NN[C@@H]3C2=O)c(C)c1 ?
TTR transcr act: inactive

How did Cn1cnnc1SCc1ccc(C(=O)N/N=C(/CCC(=O)O)c2ccc(C(C)(C)C)cc2)cc1 do in these assays?
TTR transcr act: inactive

How did COC(=O)N1[C@H](C)C=C[C@]1(Cc1ccccc1)C(=O)NCCCNc1ncc(C(F)(F)F)cc1Cl do in these assays?
TTR transcr act: inactive

What do the screens show for `CCNC(=O)C1CCCN(C(=O)c2ccc(C(F)(F)F)cc2)CC1` (centres undefined)?
TTR transcr act: inactive

What do the screens show for `CC(C)(C)NC(=O)CCCSc1nc2ccccc2s1`?
TTR transcr act: inactive

What do the screens show for `COCC(=O)N(C)c1nnc(-c2cnc(C)cn2)s1`?
TTR transcr act: 9.7; HuH7 TTR inh: inactive; TTR act confirm: inactive
